Bioassay records from PubChem BioAssay.
Compounds with a hit are over-represented: about 9.3% of the library has one in this group of screens.
FMDV inh: foot and mouth disease virus antiviral activity; FMDV antiviral cell-based qHTS; Potency, µM (titrated, usually from 57.9 µM), usual class: inhibitors; 410,000 compounds, 1.2% hits; calls by dose curve; tested in HEK293T cells; note: read-out not given here; nearly all actives have a fitted effect of over 45% in size
HCMV inh: blocks human cytomegalovirus replication; HFF cells, HCMV-luciferase reporter, 72 h; active compounds read low; activity change, negative = inhibition, % at 57.5 µM; 410,000 compounds, 4.5% hits; AID 1259415; in the data active = activity change below about -60%; inconclusive = no clear call, values can overlap the other calls; inactive = above about -39%
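HFF cells seeded 16 h at 37C, treated with compounds, infected with luciferase-reporter HCMV at MOI 1 PFU/cell; luciferase read at 72 h post infection, normalized to buffer-only and Salinomycin controls.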
Sm TGR block: inhibitors of Schistosoma mansoni thioredoxin glutathione reductase. 360,000 compounds, 3% hits. Q962Y6. Potency, µM (top dose mostly 114 µM), hits mostly inhibitors. purified TGR, DTNB reduction, TNB absorbance 405 nm; note: nearly all actives have a fitted effect of over 60% in size
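TGR 20 nM + NADPH 100 uM (dispensed conc.), cpd preinc 15 min RT; start with NADPH (500 uM addition) then DTNB (15 mM addition). Kinetic TNB absorbance, 405 nm filter. Four-parameter Hill fit across titration.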
VACV mCherry inh: inhibitors of vaccinia virus infection (mCherry reporter signal). Vaccinia virus mCherry reporter infection, fluorescence. Potency, µM (doses to about 36.5 µM), hits mostly inhibitors. 310,000 compounds, 0.63% hits. AID 720579; calls by dose curve; tested in A549 cells; note: nearly all actives have a fitted effect of over 35% in size
Vaccinia Venus: vaccinia inhibition (Venus reporter); 330,000 compounds, 0.46% hits; Vaccinia virus Venus reporter expression, fluorescence; Potency, µM (titrated, usually from 36.5 µM), usual class: inhibitors; AID 720580; calls by dose curve; tested in A549 cells; note: nearly all actives have a fitted effect of over 30% in size
HCV inhibitor: inhibitors of hepatitis C virus infection; AID 651820; 340,000 compounds, 3.4% hits; Potency, µM (doses to about 41.8 µM), hits mostly inhibitors; Huh7.5.1 HCVcc-Cre infection, luciferase reporter, 44 h
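1,000 cells/well; 4 h culture; + compound; + HCVcc-Cre (~0.5 moi); 44 h; luciferase substrate, RT 15 min; read 15 sec.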
Hits are given with their value; ! = not confirmed by another sample. Unless noted, calls come from the whole dose curve; as a rule, active = well fitted curve in the direction sought with a large enough effect; inconclusive = small, poorly fitted or top-dose-only effect, or another doubt; inactive = no such curve, though single readings can be large; an effect the other way counts as inactive or inconclusive.

O=c1oc(-c2ccccc2)cc2ccccc12 was read as HCMV inh inactive.
CC(C)c1ccc(/C=N/Nc2ccc(C(=O)O)cc2)cc1 was read as FMDV inh 44.7µM, HCMV inh -63.5, Sm TGR block inactive and HCV inhibitor inactive.
Screening COc1cc(C2c3c(-c4ccccc4O)n[nH]c3C(=O)N2CCO)ccc1OCc1ccccc1 (centres undefined) returned FMDV inh inactive, HCMV inh inactive, Sm TGR block inactive, VACV mCherry inh inactive and Vaccinia Venus inactive.
`CCCOc1ccc(N2C(=O)CC(N3CC=C(c4ccccc4)CC3)C2=O)cc1` (centres undefined) gave FMDV inh inactive, HCMV inh inactive, Sm TGR block 28.2µM, VACV mCherry inh inactive, Vaccinia Venus inactive and HCV inhibitor inactive.
`O=C(CNC(=O)c1ccccc1F)N/N=C\C=C\c1ccccc1` gave FMDV inh inactive, HCMV inh inactive, Sm TGR block 22.4µM, VACV mCherry inh inactive, Vaccinia Venus inactive and HCV inhibitor inactive.
Screening O=C(O)c1ccc(N/N=C/c2ccc(OC(=O)c3ccccc3Cl)cc2)cc1 returned FMDV inh 12.6µM, HCMV inh -67.6, Sm TGR block inactive, VACV mCherry inh inactive, Vaccinia Venus inactive and HCV inhibitor inactive.
For COc1cc2c(cc1OC)CN(c1ccc(C(F)(F)F)cn1)CC2 the results were FMDV inh inactive, HCMV inh inactive, Sm TGR block inactive, VACV mCherry inh inconclusive, Vaccinia Venus inactive and HCV inhibitor inconclusive.
`COc1ccc(NC(=O)CS(=O)CC(=O)Nc2ccc(NC(C)=O)cc2)cc1` (centres undefined) gave FMDV inh inactive, HCMV inh inactive, Sm TGR block inactive, VACV mCherry inh inactive, Vaccinia Venus inactive and HCV inhibitor inactive.
For CC(C)C(=O)N1CCN(c2ccc(NC(=O)c3ccc4c(c3)OCCO4)cc2Cl)CC1 the results were FMDV inh 11.2µM, HCMV inh -80.3, Sm TGR block inactive and HCV inhibitor 12.6µM.
`N#Cc1nc(NCC(F)F)nc(Nc2cc(F)cc(F)c2)n1` gave FMDV inh 11µM, HCMV inh inactive and Sm TGR block inactive.
For CCOc1ccc(N(CC(=O)NC2CCCCC2)S(=O)(=O)c2ccc(C)cc2)cc1 the results were FMDV inh inactive, HCMV inh inactive, Sm TGR block inactive, VACV mCherry inh inactive, Vaccinia Venus inactive and HCV inhibitor inactive.
For CC1CC(NC(=O)/C=C/C(=O)O)CC(C)(C)C1 (centres undefined) the results were FMDV inh inactive, HCMV inh inactive, Sm TGR block inactive, VACV mCherry inh inactive, Vaccinia Venus inactive and HCV inhibitor inconclusive.
`COC(=O)CN1C(=O)c2cccc3cccc1c23` gave FMDV inh inactive, HCMV inh inactive, Sm TGR block inactive, VACV mCherry inh inactive, Vaccinia Venus inactive and HCV inhibitor inactive.
Screening COc1ccc(CCNC(=O)/C=C/c2ccco2)cc1OC returned FMDV inh inactive, HCMV inh inactive, Sm TGR block 11µM, VACV mCherry inh inconclusive, Vaccinia Venus inactive and HCV inhibitor inactive.
`CCCC(=O)Nc1ccc(C(=O)NCC(=O)OCC)cc1` gave FMDV inh inactive, HCMV inh inactive, Sm TGR block inactive, VACV mCherry inh inactive, Vaccinia Venus inactive and HCV inhibitor inactive.
For S=C(NCCc1ccccc1)Nc1cccc2cnccc12 the results were FMDV inh inactive, HCMV inh -94.8, Sm TGR block inactive, VACV mCherry inh inactive, Vaccinia Venus inactive and HCV inhibitor inconclusive.
For CCC(=O)Nc1nc(CC(=O)Nc2ccccc2)cs1 the results were FMDV inh inactive, HCMV inh inconclusive, Sm TGR block inactive and HCV inhibitor inactive.
`Cc1cc(NC(=O)Cn2c(=O)n(CCCCC(=O)NC3CCN(Cc4ccccc4)CC3)c(=O)c3ccccc32)n[nH]1` gave HCMV inh inactive and Sm TGR block inactive.
Screening Cc1occc1C(=O)NCc1cccs1 returned FMDV inh inactive, HCMV inh inactive, Sm TGR block inactive, Vaccinia Venus inactive and HCV inhibitor inactive.
